# From ChEMBL document CHEMBL3988442, “University of Dundee, Small-Polar-MMV Screening Library” (2021)
# Hit rate of the full screen: of about 69,000 compounds, about 1,000 (1.4%) showed an effect of 50% or more. This is one part of a sample in which strong results are shown more often than they occur.
# Tested on: Leishmania donovani
# Test: Leishmania intramacrophage assay
# Format: functional, organism-based
# Set-up: scale not given: in the data most compounds retested in dose-response had high values
smiles,measurement,setting,value
Cc1oncc1C(=O)N1CCC(O)(CN2CCOCC2)C(C)(C)C1 (stereo not given),Percent Effect,"30.3 µM, […]",22.16%
COc1cccc(CN(C)Cc2nc3c(cnn3C)c(=O)[nH]2)c1OC,Percent Effect,"30.3 µM, […]",-6.431%
COc1cc(NC2CCN(C3CCS(=O)(=O)CC3)CC2)ncn1,Percent Effect,"30.3 µM, […]",36.7%
Cc1nc2[nH]cnc(Nc3cc(C)n(C)n3)c-2n1,Percent Effect,"30.3 µM, […]",75.58%
Cc1nc2[nH]cnc(Nc3ccn(C)n3)c-2n1,Percent Effect,"30.3 µM, […]",-6.289%
Cc1nc2[nH]cnc(Nc3cnn(C)c3)c-2n1,Percent Effect,"30.3 µM, […]",10.52%
CCSCCC(=O)Nc1ncn(CC(=O)NCc2ccccc2)n1,Percent Effect,"30 µM, 30.03 µM",19.14%
O=C(c1c2c(N3CCOCC3)ncnc2n2ccccc12)N1CCCC1,Percent Effect,"30.3 µM, […]",16.59%
CN(C)CCN1CCOCC2(CCCN(C(=O)c3ccoc3)C2)C1.O=C(O)C(F)(F)F.O=C(O)C(F)(F)F (stereo not given),Percent Effect,"30.3 µM, […]",9.003%
Cc1cc2cc(CNC3CCN(CC(=O)N(C)C)CC3)oc2cc1C,Percent Effect,"30.3 µM, […]",25.29%
Cc1cc2cc(CNC3CCN(CC4CCOC4)CC3)oc2cc1C (stereo not given),Percent Effect,"30.3 µM, […]",70.06%
Cc1cc2cc(CNC3CCN(S(C)(=O)=O)CC3)oc2cc1C,Percent Effect,"30.3 µM, […]",23.07%
CN(C)S(=O)(=O)c1ccc(-c2nc(C#N)c(NC3CC3)o2)o1,Percent Effect,"30.3 µM, […]",20.5%
CN(C)S(=O)(=O)c1ccc(-c2nc(C#N)c(NC(C)(C)C)o2)o1.Cl,Percent Effect,"30.3 µM, […]",70.96%
Cc1oc(-c2nc(C#N)c(NC3CC3)o2)cc1S(=O)(=O)N1CCCC1,Percent Effect,"30.3 µM, […]",1.943%
CC(C)Nc1oc(-c2ccc(S(=O)(=O)N(C)C)o2)nc1C#N,Percent Effect,"30.3 µM, […]",16.53%
CNc1oc(-c2ccc(S(=O)(=O)N(C)C)o2)nc1C#N,Percent Effect,"30.3 µM, […]",-4.203%
CN(C)S(=O)(=O)c1ccc(-c2nc(C#N)c(NC3CCCCC3)o2)o1,Percent Effect,"30.3 µM, […]",54.54%
Cc1ccc(N2C[C@H](C(=O)N3CCOCC3)[C@@H]3CCO[C@@H]3C2)nn1,Percent Effect,"30.3 µM, […]",10.85%
O=C(O)C(F)(F)F.c1csc(CN2CCn3c(Cn4cncn4)cnc3C2)n1,Percent Effect,"30 µM, 30.03 µM",0.7173%
CC(C)(C)c1noc(CCCC(=O)N2CCCC(c3ccn[nH]3)C2)n1 (stereo not given),Percent Effect,"30.3 µM, […]",-44.28%
COc1cc(S(=O)(=O)N2CCCc3ccccc32)cc(C(=O)O)c1OC,Percent Effect,"30 µM, 30.03 µM",1.897%
Cc1c(C(=O)NCc2ccnc(OCC(F)(F)F)c2)cnn1C,Percent Effect,30 µM,34.3%
O=C(c1ccccn1)N1CCc2c(nc(N3CCCC3)[nH]c2=O)C1,Percent Effect,"30 µM, 30.03 µM",-2.348%
Cc1cnn(-c2cccc(N3CCN(c4cc(C)nc(C)n4)CC3)n2)c1,Percent Effect,"30.3 µM, […]",-8.114%
Cc1cnn(-c2cccc(N3CCCCC3)n2)c1,Percent Effect,"30.3 µM, […]",-15%
Cc1cnn(-c2cccc(N3CCCC3)n2)c1,Percent Effect,"30.3 µM, […]",88.75%
c1c(CN2CCOCC2)nc2n1CCN(CC1CC1)C2,Percent Effect,"30.3 µM, […]",2.759%
CCc1csc(C2CCCN(C(=O)c3ccco3)C2)n1 (stereo not given),Percent Effect,30 µM,-22.84%
Cc1cccc(NS(=O)(=O)c2cc(C(=O)O)oc2C)c1,Percent Effect,"30.3 µM, […]",8.685%
CC(C)(C)NC(=O)c1ccn(COc2ccccc2Cl)n1,Percent Effect,"30.3 µM, […]",62.54%
CC(C)(C)NC(=O)c1ccn(COc2c(Cl)cccc2Cl)n1,Percent Effect,"30.3 µM, […]",6.361%
COC(=O)c1ccn(COc2ccccc2Cl)n1,Percent Effect,"30.3 µM, […]",-5.219%
c1nc(N2CCOC(Cn3cncn3)C2)c2cc[nH]c2n1 (stereo not given),Percent Effect,30 µM,24.06%
COCCN1CCCC(c2ncc(C(=O)N(C)C)c(C)n2)C1 (stereo not given),Percent Effect,"30.3 µM, […]",-9.482%
COCCC(=O)N1CCC2(COCc3c(C)nc(NCC4CC4)nc32)C1 (stereo not given),Percent Effect,"30 µM, 30.03 µM",4.108%
Cc1nc(NCC2CC2)nc2c1COCC21CCN(C(=O)NC(C)C)C1 (stereo not given),Percent Effect,"30.3 µM, […]",52.42%
Cc1nc(NCC2CC2)nc2c1COCC21CCN(C(=O)C(C)(C)C)C1 (stereo not given),Percent Effect,"30.3 µM, […]",-5.86%
Cn1ccnc1CN1CCC2(CC1)COC2.O=C(O)C(F)(F)F,Percent Effect,"30.3 µM, […]",21.73%
c1ccc(C2CCCN(Cc3cc4n(n3)CCNC4)CC2)cc1 (stereo not given),Percent Effect,"30.3 µM, […]",58.47%
O=C(CN1CCOc2ccccc2C1)NCc1cc2n(n1)CCNC2,Percent Effect,"30.3 µM, […]",5.311%
O=C(CN1CC(c2ccccc2)CC1=O)NCc1cc2n(n1)CCNC2 (stereo not given),Percent Effect,"30.3 µM, […]",29.23%
O=C(CN1CCC(c2ccccc2)CC1)NCc1cc2n(n1)CCNC2,Percent Effect,"30.3 µM, […]",55.19%
CC(=O)N1CC[C@H]2OCC[C@@]2(C(=O)NCCc2ccccn2)C1.O=C(O)C(F)(F)F,Percent Effect,"30.3 µM, […]",-0.5887%
CNc1snc(C)c1C(=O)N1CCCC(n2cccn2)C1 (stereo not given),Percent Effect,30 µM,20.79%
N#Cc1ccccc1N1CCCN(C(=O)CCc2ccco2)CC1,Percent Effect,"30.3 µM, […]",17.14%
CN(C(=O)C1(C#N)CCCCC1)c1nccs1,Percent Effect,"30.3 µM, […]",12.59%
Cn1nc(Cn2ccnc2)c2c1CN(C(=O)c1ccoc1)C2.O=C(O)C(F)(F)F,Percent Effect,"30.3 µM, […]",54.37%
Cc1ccoc1C(=O)N1Cc2c(Cn3ccnc3)nn(C)c2C1.O=C(O)C(F)(F)F,Percent Effect,"30.3 µM, […]",12.09%
Cn1nc(Cn2ccnc2)c2c1CN(Cc1ccoc1)C2.O=C(O)C(F)(F)F.O=C(O)C(F)(F)F,Percent Effect,"30.3 µM, […]",2.195%
COCc1nc2n(n1)CCCC2Nc1nc(C)ns1 (stereo not given),Percent Effect,"30.3 µM, […]",-12.79%
O=C(CC1CCC2(CC1)CCN(Cc1nccs1)CC2)N1CC=CC1,Percent Effect,"30.3 µM, […]",-13.52%
NC(=O)C(NC(=O)CCc1ccc(Cl)s1)c1ccccc1 (stereo not given),Percent Effect,"30.3 µM, […]",20.24%
NC(=O)C(NCc1ccc(Cl)s1)c1ccccc1 (stereo not given),Percent Effect,"30.3 µM, […]",22.99%
CC(C)(C)c1nc(CNc2ccccc2SCCC(N)=O)cs1,Percent Effect,"30.3 µM, […]",-34.53%
CC(C)(C)c1ncc(CNc2ccccc2SCCC(N)=O)s1,Percent Effect,"30.3 µM, […]",-11.51%
Cc1ccc(CNc2ccccc2SCCC(N)=O)s1,Percent Effect,"30.3 µM, […]",58.74%
NC(=O)CCSc1ccccc1NCc1ccc(Cl)s1,Percent Effect,"30.3 µM, […]",57.16%
Cc1nn(C)c(C)c1CN(C)C(=O)c1cccc(CCC(C)(C)O)c1,Percent Effect,"30.3 µM, […]",45.36%
O=C(O)C(F)(F)F.O=C(c1ccc[nH]1)N1CCCn2c(CNC3CCC3)nnc2C1,Percent Effect,"30.3 µM, […]",19.78%
Cc1ccccc1-c1cncc(C2CCN(C3CCOCC3)CC2)n1,Percent Effect,"30.3 µM, […]",-12.97%
NCC1CCN(c2nc(C3CCCC3)nc3c2CCNCC3)C1 (stereo not given),Percent Effect,"30.3 µM, […]",-3.279%
C1CCC(c2nc3c(c(N4CCN5CCCC5C4)n2)CCNCC3)C1 (stereo not given),Percent Effect,"30.3 µM, […]",52.04%
C1CCC(c2nc3c(c(N4CC(N5CCOCC5)C4)n2)CCNCC3)C1,Percent Effect,"30.3 µM, […]",33.91%
CCc1cn[nH]c1C1CCN(c2cc(C)c3cccc(OC)c3n2)CC1,Percent Effect,"30.3 µM, […]",13.27%
COCCNC(=O)c1nc(-c2cn(C)cn2)n2ccccc12,Percent Effect,"30.3 µM, […]",36.99%
Cn1cnc(-c2nc(C(=O)NCCN3CCOCC3)c3ccccn23)c1,Percent Effect,"30.3 µM, […]",40.37%
Cn1cnc(-c2nc(C(=O)NCCN3CCCC3)c3ccccn23)c1,Percent Effect,"30.3 µM, […]",50.91%
COCCN1CCN(Cc2nccs2)[C@H]2CS(=O)(=O)C[C@H]21,Percent Effect,"30.3 µM, […]",-6.4%
O=C(NCCC(=O)N1CCCC1)c1nn(-c2ccccc2F)cc1O,Percent Effect,"30 µM, 30.03 µM",-0.1897%
Cc1ncsc1CCC(=O)N1CCn2cccc2C1c1cccnc1 (stereo not given),Percent Effect,"30.3 µM, […]",18.51%
CNS(=O)(=O)c1ccc(CN(C)Cc2nc3ccc(F)cc3[nH]2)cc1,Percent Effect,"30.3 µM, […]",-17.23%
CN(Cc1cnc(C(C)(C)C)nc1)Cc1nc2ccc(F)cc2[nH]1,Percent Effect,"30.3 µM, […]",52.7%
Cc1ccc(CN(C)Cc2nc3ccc(F)cc3[nH]2)cn1,Percent Effect,"30.3 µM, […]",12.06%
Cc1c(C(=O)NCC2CCS(=O)(=O)C2)cnn1-c1ccccc1 (stereo not given),Percent Effect,"30.3 µM, […]",-5.688%
CN(C)C(=O)c1cccnc1-c1ccc2c(c1)OCO2,Percent Effect,"30.3 µM, […]",11.7%
C[C@@H]1CN(Cc2cc3ccccc3n2C)CC[C@]1(C)O,Percent Effect,"30.3 µM, […]",19.22%
C[C@@H]1CN(Cc2cc3ccccc3n2C)CC[C@@]1(O)C1CC1,Percent Effect,"30.3 µM, […]",34.38%
Cc1ccc2c(c1)cc(CN1CC[C@](C)(O)[C@H](C)C1)n2C,Percent Effect,"30.3 µM, […]",50.4%
CC(C(=O)N1CCN(CCOc2ccccc2)CC1)n1cncn1 (stereo not given),Percent Effect,"30.3 µM, […]",10.7%
CCOCC1CN(S(=O)(=O)C2CC2)Cc2cnn(C)c21 (stereo not given),Percent Effect,"30.3 µM, […]",-42.59%
CN(CC(=O)N1CCCC1)C(=O)c1ccccc1Nc1ccccc1,Percent Effect,"30.3 µM, […]",-2.979%
CCc1cnc(N)nc1NC(C)c1cnn(C)c1 (stereo not given),Percent Effect,"30.3 µM, […]",1.659%
CCc1cnc(N)nc1NC(C)c1ccc(C)c(C)c1 (stereo not given),Percent Effect,"30.3 µM, […]",88.85%
CCc1cnc(N)nc1N[C@@H](C)c1ncccc1C,Percent Effect,"30.3 µM, […]",22.19%
CC(C)OC[C@H]1CCC[C@]12CN(S(=O)(=O)c1cn(C)cn1)CCO2,Percent Effect,"30.3 µM, […]",9.701%
NC(c1ccc(F)cc1)c1cccs1 (stereo not given),Percent Effect,"30.3 µM, […]",6.777%
CN(C)CCO[C@@H]1CC[C@H]2[C@H]1OCCN2C(=O)c1ccccc1F,Percent Effect,"30.3 µM, […]",24.56%
Clc1ccccc1C1(c2ccnc(-c3ncccn3)n2)CCNCC1,Percent Effect,"30 µM, 30.03 µM",15.9%
CC(C)c1nccc(CN2CCC(O)(CN3CCCCC3)C2)n1 (stereo not given),Percent Effect,"30.3 µM, […]",18.94%
CC(C)(C)c1nccc(C2(c3ccccc3Cl)CCNCC2)n1,Percent Effect,"30.3 µM, […]",98.02%
CC(C)c1nccc(C2(c3ccccc3Cl)CCNCC2)n1,Percent Effect,"30.3 µM, […]",86.79%
Clc1ccccc1C1(c2ccnc(-c3ccncc3)n2)CCNCC1,Percent Effect,"30 µM, 30.03 µM",69.77%
O=c1[nH]cccc1-c1nccc(C2(c3ccccc3Cl)CCNCC2)n1,Percent Effect,"30.3 µM, […]",3.768%
CCC1C(=O)NCCN1c1ccnc(C(C)(C)C)n1 (stereo not given),Percent Effect,"30.3 µM, […]",-23.65%
CC(C)c1nccc(CN2CCCC(O)(CN3CCCC3)C2)n1 (stereo not given),Percent Effect,"30.3 µM, […]",-4.495%
CC(C)CSCCN1CCN(S(C)(=O)=O)CC1,Percent Effect,"30.3 µM, […]",-11.46%
O=C(c1ccccc1)N1C[C@@H]2CC[C@H](C1)N(C(=O)CN1CCOCC1)C2,Percent Effect,"30.3 µM, […]",12.92%
CCNc1c(C#N)c(=O)n(C)c(=O)n1C,Percent Effect,"30.3 µM, […]",22.41%
OC1CCN(c2ccnc(NCCc3ccccc3Cl)n2)CC1,Percent Effect,"30.3 µM, […]",-1.281%
OC1CCN(c2ccnc(NCCc3ccccc3Cl)n2)C1 (stereo not given),Percent Effect,"30.3 µM, […]",64.18%
OC1CCN(c2ccnc(NCCN3CCc4ccccc4C3)n2)C1 (stereo not given),Percent Effect,"30.3 µM, […]",47%
Cc1cc(=O)c(C(=O)Nc2cccc(CCN3CCCC3)c2)c[nH]1,Percent Effect,"30.3 µM, […]",12.01%
Cn1cc(C(=O)Nc2cccc(CCN3CCCC3)c2)ccc1=O,Percent Effect,"30.3 µM, […]",25.83%
Cc1ccc(F)c(C(=O)Nc2cccc(CCN3CCCC3)c2)c1,Percent Effect,"30.3 µM, […]",51.62%
